# Source: PubChem BioAssay (NCATS)
# Results filed as inconclusive are left out. Where a call stands in place of a potency, no number is given. The source made the active and inactive calls. Calls follow the shape of the dose curve; as a rule, active = well fitted curve in the direction sought with a large enough effect; inconclusive = small, poorly fitted or top-dose-only effect, or another doubt; inactive = no such curve, though single readings can be large; an effect the other way counts as inactive or inconclusive. Where a SMILES comes first, the peptide text is derived from it. Bridges are numbered along the chain shown (N, C = ends). [ ]: non-standard residue; d: D form. The star is where a group is joined. Dab(CH2SO3H) = N[C@@H](CCNCS(=O)(=O)O)C(=O)O; X3 = CC[C@@H](C)CCCCC(=O)*; Dab = NCC[C@H](N)C(=O)O
# Legend:
# [1] = P-glycoprotein substrates identified in KB-3-1 adenocarcinoma cell line, qHTS therapeutic library screen (AID 1346986); also: nearly all actives have a fitted effect of over 60% in size
# Method in brief: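 Using luminescence to quantify ATP, parental and P-gp-overexpressing KB cells were compared after 72 h compound titration. KB-8-5-11 was also run with the P-gp inhibitor tariquidar.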
# [2] = qHTS assay to identify small molecule inhibitors of chordoma cells - UCH-1 (AID 1259355); also: nearly all actives have a fitted effect of over 55% in size; also: potency is read from the fitted curve at half-maximal effect
# Method in brief: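 A 48hr growth-inhibition format: each drug tested at 15 concentrations together with added auranofin, camptothecin, doxorubicin, rubitecan and topotecan, with cell viability quantified as CellTiter-Glo luminescence.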
# [3] = P-glycoprotein substrates identified in KB-8-5-11 adenocarcinoma cell line, qHTS therapeutic library screen (AID 1346987); also: nearly all actives have a fitted effect of over 65% in size; also: potency is read from the fitted curve at half-maximal effect
# Method in brief: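 In this qHTS, P-gp-rich KB-8-5-11 cells received library compounds across a concentration range. Viability was quantified by luminescence after 72 h at 37 degree C.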
# [4] = qHTS assay to identify small molecule inhibitors of chordoma cells - UCH-2 (AID 1259356)
# [5] = qHTS profiling for inhibitors of Plasmodium falciparum (HB3) proliferation (AID 743324); conditions: Plasmodium falciparum HB3 blood-stage proliferation; at 28.7 µM (top of the series) unless noted
# Method in brief: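 SYBR Green fluorescence (485 ex/535 em) of lysed cultures, incubated overnight at room temperature in the dark, quantifies parasite DNA. Infected erythrocytes at 0.3% parasitemia and 2.5% hematocrit were exposed 72 h; values normalized to DMSO and 0.29 uM artemisinin controls.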
smiles,measurement,setting,value
COc1ccc2c3c1O[C@H]1C[C@@H](O)C=C[C@@]31CCN(C)C2,Potency,[1],inactive
CC[C@@]1(O)C(=O)OCc2c1cc1n(c2=O)Cc2cc3c([N+](=O)[O-])cccc3nc2-1,Potency,[2],0.794 µM (active)
same,Potency,[3],16.4 µM (active)
CC(Oc1ccccc1)C(=O)N[C@@H]1C(=O)N2[C@@H]1SC(C)(C)[C@@H]2C(=O)O (some centres not stated),Potency,[4],inactive
same,Potency,[3],inactive
CO[C@H]1C=CO[C@@]2(C)Oc3c(C)c(O)c4c(O)c(c5c(c4c3C2=O)=NC2(CCN(CC(C)C)CC2)N=5)NC(=O)/C(C)=C\C=C/[C@H](C)[C@H](O)[C@@H](C)[C@@H](O)[C@@H](C)[C@H](OC(C)=O)[C@@H]1C,Potency,[4],inactive
O=C1C(=O)c2ncccc2-c2cccnc21,Potency,[4],inactive
CO[C@H](C(=O)[C@@H](O)[C@@H](C)O)C1Cc2cc3cc(O[C@H]4C[C@@H](O[C@H]5C[C@@H](O)[C@H](O)[C@@H](C)O5)[C@@H](O)[C@@H](C)O4)c(C)c(O)c3c(O)c2C(=O)[C@H]1O[C@H]1C[C@@H](O[C@H]2C[C@@H](O[C@H]3C[C@](C)(O)[C@H](O)[C@@H](C)O3)[C@H](O)[C@@H](C)O2)[C@H](O)[C@@H](C)O1 (some centres not stated),Potency,[4],inactive
same,Potency,[3],inactive
CC(C)=O,Potency,[4],inactive
CC[C@@H](C(=O)[C@@H](C)[C@@H](O)[C@H](C)CCc1ccc(C)c(O)c1C(=O)O)[C@H]1O[C@](CC)([C@H]2CC[C@](O)(CC)[C@H](C)O2)C[C@@H]1C,Potency,[4],inactive
OCC(S)CS (configuration not stated),Potency,[4],inactive
CCCC(=O)O[C@]1(C(=O)COC(C)=O)CC[C@H]2[C@@H]3C[C@H](F)C4=CC(=O)C=C[C@]4(C)[C@@]3(F)[C@@H](O)C[C@@]21C,Potency,[4],inactive
same,Potency,[3],inactive
O=S(=O)(O)c1ccc2c(N=Nc3ccc(S(=O)(=O)O)c4ccccc34)c(O)c(S(=O)(=O)O)cc2c1,Potency,[4],inactive
CCCCC(CC)COC(=O)CC(C(=O)OCC(CC)CCCC)S(=O)(=O)O (configuration not stated),Potency,[4],inactive
same,Potency,[3],inactive
C[C@H](CCC(=O)O)[C@H]1CC[C@H]2[C@@H]3[C@H](O)C[C@@H]4C[C@H](O)CC[C@]4(C)[C@H]3CC[C@]12C,Potency,[4],inactive
same,Potency,[3],inactive
CN(C)CC/C=C1/c2ccccc2CSc2ccccc21,Potency,[4],inactive
CCOC(=O)O[C@]1(C(=O)COC(=O)CC)CC[C@H]2[C@@H]3CCC4=CC(=O)C=C[C@]4(C)[C@H]3[C@@H](O)C[C@@]21C,Potency,[4],inactive
CC(O)CO (configuration not stated),Potency,[4],inactive
same,Potency,[3],inactive
Nc1nc(N)c2nc(CNc3ccc(C(=O)N[C@@H](CCC(=O)O)C(=O)O)cc3)cnc2n1,Potency,[4],inactive
OCCO[C@@H]1[C@@H](O)[C@H](O)[C@@H](CO)O[C@@H]1O,Potency,[4],inactive
same,Potency,[3],inactive
CN1CCC(CN2c3ccccc3Sc3ccccc32)C1 (configuration not stated),"remaining proliferation (% of control), lower = more inhibition",[5],21.8%
same,Potency,[2],inactive
COC(=O)[C@H]1[C@H]2C[C@@H]3c4[nH]c5ccccc5c4CCN3C[C@H]2C[C@@H](OC(=O)c2cc(OC)c(OC)c(OC)c2)[C@@H]1OC,Potency,[2],10 µM (active)
same,Potency,[3],4.11 µM (active)
C=CC1=C(C)C2=CC3=NC(=C(CC(=O)[O-])C4=NC(=C(C)C4=C([O-])[O-])C=c4[n-]c(c(C)c4CC)=CC1=N2)C(CCC(=O)[O-])C3C.[Cu+2].[Na+].[Na+].[Na+] (configuration not stated),Potency,[4],inactive
O=CCCCC=O,Potency,[4],inactive
same,Potency,[3],inactive
CC(=O)Oc1c(C)cc(OCC(O)CNC(C)C)c(C)c1C (configuration not stated),Potency,[4],inactive
same,Potency,[3],inactive
CC[C@@H](C)CCCCC(=O)N[C@@H](CCNCS(=O)(=O)O)C(=O)N[C@H](C(=O)N[C@@H](CCNCS(=O)(=O)O)C(=O)N[C@H]1CCNC(=O)[C@H]([C@@H](C)O)NC(=O)[C@H](CCNCS(=O)(=O)O)NC(=O)[C@H](CCNCS(=O)(=O)O)NC(=O)[C@H](CC(C)C)NC(=O)[C@@H](CC(C)C)NC(=O)[C@H](CCNCS(=O)(=O)O)NC1=O)[C@@H](C)O (X3-[Dab(CH2SO3H)]T[Dab(CH2SO3H)][Dab][Dab(CH2SO3H)][dL]L[Dab(CH2SO3H)][Dab(CH2SO3H)]T; lactam 4-C),Potency,[4],inactive
same,Potency,[3],inactive
CC1=CCC(C(C)(C)O)CC1 (configuration not stated),Potency,[4],inactive
Nc1c(Br)cc(Br)cc1CNC1CCC(O)CC1 (configuration not stated),Potency,[4],inactive
CCCC(=O)Nc1ncnc2c1ncn2[C@@H]1O[C@@H]2COP(=O)(O)O[C@H]2[C@H]1OC(=O)CCC,Potency,[4],inactive
same,Potency,[3],inactive
CN(C)CCCN1c2ccccc2C(C)(C)c2ccccc21,Potency,[4],inactive
COC(C(=O)C(O)C(C)O)C1Cc2cc3cc(OC4CC(OC5CC(O)C(O)C(C)O5)C(O)C(C)O4)c(C)c(O)c3c(O)c2C(=O)C1OC1CC(OC2CC(OC3CC(C)(O)C(O)C(C)O3)C(O)C(C)O2)C(O)C(C)O1 (configuration not stated),Potency,[4],inactive
same,Potency,[3],inactive
CC(C)C(=O)OCC(=O)[C@@]12O[C@H](C3CCCCC3)O[C@@H]1C[C@H]1[C@@H]3CCC4=CC(=O)C=C[C@]4(C)[C@H]3[C@@H](O)C[C@@]12C,Potency,[4],inactive
CO[C@H]1C=CO[C@@]2(C)Oc3c(C)c(O)c4c(O)c(c5c(nc6cc(C)ccn65)c4c3C2=O)NC(=O)/C(C)=C\C=C[C@H](C)[C@H](O)[C@@H](C)[C@@H](O)[C@@H](C)[C@H](OC(C)=O)[C@@H]1C,Potency,[4],inactive
same,Potency,[3],inactive
CC1(C)C(C=C(Cl)Cl)C1C(=O)OCc1cccc(Oc2ccccc2)c1 (configuration not stated),Potency,[4],inactive
CCCCC(=O)O[C@]1(C(=O)CO)[C@H](C)C[C@H]2[C@@H]3CCC4=CC(=O)C=C[C@]4(C)[C@@]3(F)[C@@H](O)C[C@@]21C,Potency,[4],inactive
same,Potency,[3],inactive
O=C1CSC2(CCN(CCCN3c4ccccc4Sc4ccc(Cl)cc43)CC2)N1,Potency,[4],inactive
C[C@H]1C[C@H]2[C@@H]3CCC4=CC(=O)C=C[C@]4(C)[C@@]3(F)[C@@H](O)C[C@]2(C)[C@@]1(O)C(=O)CO,Potency,[4],inactive
same,Potency,[3],inactive
Cc1c(C)c2c(c(C)c1O)CC[C@@](C)(CCC[C@H](C)CCC[C@H](C)CCCC(C)C)O2,Potency,[4],inactive
COc1ccc(C[C@@H](C)NC[C@H](O)c2ccc(O)c(NC=O)c2)cc1,Potency,[4],inactive
same,Potency,[3],inactive
CCC(=O)NCCC1CCc2ccc3c(c21)CCO3 (configuration not stated),Potency,[4],inactive
CC1=C(/C=C/C(C)=C/C=C/C(C)=C/C=C/C=C(C)/C=C/C=C(C)/C=C/C2=C(C)CCCC2(C)C)C(C)(C)CCC1,Potency,[4],inactive
same,Potency,[3],inactive
CO[C@H]1C[C@@H]2CC[C@@H](C)[C@@](O)(O2)C(=O)C(=O)N2CCCC[C@H]2C(=O)O[C@H]([C@H](C)C[C@@H]2CC[C@@H](OCCO)[C@H](OC)C2)CC(=O)[C@H](C)/C=C(\C)[C@@H](O)[C@@H](OC)C(=O)[C@H](C)C[C@H](C)/C=C/C=C/C=C/1C,Potency,[4],inactive
NCc1ccccc1CC(=O)N[C@@H]1C(=O)N2C(C(=O)O)=C(CSc3nnnn3CC(=O)O)CS[C@H]12,Potency,[4],inactive
same,Potency,[3],inactive
